Reference: PubChem BioAssay AID624330 (Southern Research Specialized Biocontainment Screening …, 2012)
In all, about 340,000 compounds went through this assay and about 2,100 (0.62%) were called active.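 The calls were made as follows: active = first-screen hits whose inhibition reached a set limit at any dose in the follow-up dose series; inconclusive = inhibition above the set first-screen limit but never retested; inactive = the rest.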 The list is a sample of the results. Results with a measured potency or affinity are listed apart.

What follows are molecules tested against Rac GTPase-activating protein 1 (Homo sapiens) (UniProt Q9H0H5) (assay: MgcRacGAP GTPase-activating activity inhibitors, confirmation, biochemical, ADP Hunter fluorescence, primary and confirmatory (AID 624330;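 also: fluorescence reports GDP produced by GAP-driven GTP hydrolysis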)). Conditions: MgcRacGAP-stimulated Rac1 GTP hydrolysis, at 30 µM, hits give high values, GST-tagged Rac1 F28L mutant substrate.
Rac GTPase-activating protein 1 (Homo sapiens), sequence (Q9H0H5 whole entry, looked up): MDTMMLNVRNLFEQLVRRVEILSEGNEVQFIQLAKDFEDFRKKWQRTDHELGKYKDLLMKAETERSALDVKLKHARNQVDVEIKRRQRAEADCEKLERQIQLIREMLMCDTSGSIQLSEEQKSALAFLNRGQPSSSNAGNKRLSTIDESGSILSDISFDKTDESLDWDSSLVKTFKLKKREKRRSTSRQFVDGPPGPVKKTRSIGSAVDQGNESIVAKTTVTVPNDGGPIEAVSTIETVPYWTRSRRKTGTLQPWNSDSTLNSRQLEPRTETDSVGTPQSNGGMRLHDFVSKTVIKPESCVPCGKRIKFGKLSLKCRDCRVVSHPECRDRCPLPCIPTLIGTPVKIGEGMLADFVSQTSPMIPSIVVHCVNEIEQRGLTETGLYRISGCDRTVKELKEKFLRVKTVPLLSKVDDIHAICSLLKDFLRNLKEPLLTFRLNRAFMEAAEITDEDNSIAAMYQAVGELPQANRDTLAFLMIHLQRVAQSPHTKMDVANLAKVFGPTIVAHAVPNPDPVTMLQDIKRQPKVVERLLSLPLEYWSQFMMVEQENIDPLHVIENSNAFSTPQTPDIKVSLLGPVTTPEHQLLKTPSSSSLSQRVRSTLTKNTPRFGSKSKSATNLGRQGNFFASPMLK

inhibition, inactive:
Cn1c(CCc2ccccc2)n[nH]c1=S 4.25%, C=CCOCCN(CC)CC 6.71%, CC#CCCCC(=O)Nc1ccccc1C(=O)O 6.9%, CCCn1c(SCCc2ccccc2)nc2c1c(=O)[nH]c(=O)n2C -2.73%, CCN(CC)c1ccc(/C=N/NC(=O)c2ccc(Br)o2)cc1 14.9%, CCOc1ccc(NC(=O)COc2ccc(-n3cnnn3)cc2)cc1 6.31%, CCOC(=O)c1ccc(NC(=O)COc2ccc(-n3cnnn3)cc2)cc1 11.5%, COC(=O)Cc1ccc(NC(=O)c2ccc(Br)o2)cc1 18.8%, COc1cccc(C(=O)NCCS(=O)(=O)N2CCC3(CC2)OCCO3)c1 6.03%, CC(=O)CC(=O)Nc1cccc2c1CCCC2 5.33%, COC(=O)c1ccc(NCc2cc(O)ccc2O)cc1O 27%, COC(=O)c1cc(CNC(=O)c2ccc(O)c(Cl)c2)ccc1OC 2.78%, CNS(=O)(=O)c1ccc(C(=O)NCC(=O)NCC2COc3ccccc3O2)cc1 (stereo not drawn) 3.68%, O=C(Nc1ccccc1N1CCCC1)C1CCN(S(=O)(=O)c2ccccc2)CC1 2.86%, CC(C)OCCCNC(=O)CN1C(=O)/C(=C/c2ccccc2)Sc2ccccc21 -14.8%, Cc1ccc(-c2cc(C(=O)N(C)Cc3cnn(C)c3C)c3cc(Br)ccc3n2)cc1 7.31%, Cc1ccc(S(=O)(=O)/N=C2\C=C(NS(=O)(=O)c3ccccc3)C(=O)c3ccccc32)cc1 2.77%, O=C1C(Cl)=C(Nc2ccc(O)cc2)C(=O)c2ccccc21 27.1%, Cc1ccc(S(=O)(=O)Nc2ccc(N=Nc3ccc(O)cc3)cc2)cc1 21.7%, O=C1C(O)=C(O)C(=O)c2ccccc21 -6.63%, O[C@H]1C[C@H](c2ccccc2)N(Cc2cccs2)C[C@@H]1n1cc(-c2ccc(F)cc2)nn1 7.08%, Cc1[nH]c(=O)[nH]c(=O)c1S(=O)(=O)N1CCCC(C(=O)NCc2ccco2)C1 (stereo not drawn) 4.98%, Oc1ccccc1C=NNc1nc2ccccc2s1 4.1%, COc1cc(/C=N/Nc2nc3ccccc3s2)ccc1OC(=O)c1ccccc1F 4.55%, COc1cc(OC)cc(C(=O)Oc2ccc(/C=N/Nc3nc4ccccc4s3)cc2OC)c1 12.4%, Brc1csc(/C=N/Nc2nc3ccccc3s2)c1 8.54%, COc1ccc(C=NNc2nc3ccccc3s2)cc1 2.73%, COc1cc(/C=N/Nc2nc3ccccc3s2)cc([N+](=O)[O-])c1O 8.67%
